# Active and inactive are the calls of the source.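 How the source made its calls, unless noted: active means inhibition at or above 50% at 10 µM; inactive means inhibition below 50%.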
# Legend:
# [1] = inhibitors of TNFa-induced NFkB p65 translocation, primary screen, imaging, HUVEC, MLSMR starter and 10KST1 sets (AID 438;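 active means inhibition above 20% together with a positive visual image hit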;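 further: compound added about 3h40 before a 20 min TNFalpha stimulation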;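 on inhibition: signal is the nuclear over cytoplasmic p65 intensity ratio per well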); conditions: HUVEC TNFa-induced p65 nuclear translocation; cell count: measured here: nuclei count (cytotoxicity indicator), at 2.08 µM; inhibition: at 2 µM, stronger effect = higher value, 0% TNFa-plus-vehicle, 100% no-TNFa wells
# [2] = reduction of polyQ htt aggregates in cells – imaging, exon1htt(103Q)mCFP cells, high-content imaging, primary screen (AID 483;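 active means visual image review flags a hit and inhibition of aggregation exceeds 20%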;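 further: compound exposure lasted 3 days before fixation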;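 on nuclei count: percent of the per-plate median nuclei count of sample wells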); conditions: exon1htt(103Q)mCFP cell line, aggregate imaging, at 2 µM; inhibition of aggregation: stronger effect = higher value; nuclei count: measured here: cell count, toxicity
# [3] = endothelial E-selectin expression blockers – imaging, HUVEC, immunofluorescence, MLSMR starter and 10KST1 sets, primary screen (AID 487;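 active means visually confirmed hit in the image check and inhibition above 20%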;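 on inhibition: signal is fraction of cell area covered by stained E-selectin grains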;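 on nuclei count: 100% = median nuclei count of all wells on the same plate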); conditions: HUVEC TNFalpha-induced E-selectin immunofluorescence imaging, at 2 µM; inhibition: stronger effect = higher value; nuclei count: measured here: cell number, toxicity
# [4] = molecular target: Voltage-gated potassium channel subunit beta-2 (Rattus norvegicus) (UniProt P62483); experiment: inhibitors of rat Kvbeta2 reductase activity – biochemical, NADPH fluorescence, primary screen (AID 622;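 active means fluorescence slope higher than the sample average by over 3 SD, cut at about -0.22 in these data, passing the limit was not always enough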;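 further: slope of raw intensity against log time taken from 70 to 1610 s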); conditions: recombinant KvBeta, 4-cyanobenzaldehyde reduction, at 10 µM, stronger effect = higher value
# [5] = molecular target: Voltage-gated potassium channel subunit beta-2 (Rattus norvegicus) (UniProt P62483); experiment: enhancers of rat Kvbeta2 NADPH turnover – biochemical, NADPH fluorescence, primary screen (AID 623;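 active means NADPH fluorescence slope more negative than the mean of all samples by about 3 SD, 99.7% confidence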;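 further: fluorescence intensity change per second fitted from 20 to 320 s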); conditions: Recombinant KvBeta, NADPH fluorescence decrease slope, 10 min; at 10 µM; stronger effect = lower value
# [6] = molecular target: Alpha-2C adrenergic receptor (Homo sapiens) (UniProt P18825); experiment: compounds altering alpha2C-coupled GIRK flux – cell-based, HEK293 alpha2C/GIRK1/2, thallium flux, primary screen (AID 624;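 active means fluorescence slope after compound addition differing from the mean of all screened samples at 99.7% confidence, in either direction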;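 further: slope of fluorescence ratio to pre-addition baseline per second over 15 to 24 s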); conditions: thallium flux BTC fluorescence, at 10 µM, actives lie on both sides
# [7] = blockers of RIG-like receptor reporter activation – cell-based, Sendai virus stimulus, luciferase, 10K MLSCN set, TLR/RLR signaling modifier project, primary screen (AID 602276); conditions: HEK293 RL24 IRF3 luciferase reporter, at 10 µM, stronger effect = higher value;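 further: firefly luciferase from ISG56 promoter only with Renilla not read in this screen; 0% = Sendai virus plus DMSO and 100% = medium plus DMSO without virus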
# [8] = TLR3 IRF3 reporter activation blockers – cell-based, poly I:C stimulus, luciferase, 10K MLSCN set, primary screen (AID 602277;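 active means inhibition of the reporter signal at or above 50%; inactive means inhibition below 50%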); conditions: HEK293-TLR3 RL24 IRF3 luciferase reporter, at 10 µM, stronger effect = higher value
# Sequence of Voltage-gated potassium channel subunit beta-2 (Rattus norvegicus) (P62483 whole entry, looked up): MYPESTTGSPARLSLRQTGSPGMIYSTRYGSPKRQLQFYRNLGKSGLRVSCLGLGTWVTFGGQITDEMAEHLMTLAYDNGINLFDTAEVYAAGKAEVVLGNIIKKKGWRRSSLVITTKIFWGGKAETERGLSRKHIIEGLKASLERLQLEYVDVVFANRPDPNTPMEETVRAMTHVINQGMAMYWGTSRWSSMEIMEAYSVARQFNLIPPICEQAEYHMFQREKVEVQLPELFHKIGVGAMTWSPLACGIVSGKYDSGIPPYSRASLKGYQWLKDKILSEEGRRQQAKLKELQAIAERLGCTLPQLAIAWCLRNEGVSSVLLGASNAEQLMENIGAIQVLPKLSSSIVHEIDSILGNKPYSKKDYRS
# Sequence of Alpha-2C adrenergic receptor (Homo sapiens) (P18825 whole entry, looked up): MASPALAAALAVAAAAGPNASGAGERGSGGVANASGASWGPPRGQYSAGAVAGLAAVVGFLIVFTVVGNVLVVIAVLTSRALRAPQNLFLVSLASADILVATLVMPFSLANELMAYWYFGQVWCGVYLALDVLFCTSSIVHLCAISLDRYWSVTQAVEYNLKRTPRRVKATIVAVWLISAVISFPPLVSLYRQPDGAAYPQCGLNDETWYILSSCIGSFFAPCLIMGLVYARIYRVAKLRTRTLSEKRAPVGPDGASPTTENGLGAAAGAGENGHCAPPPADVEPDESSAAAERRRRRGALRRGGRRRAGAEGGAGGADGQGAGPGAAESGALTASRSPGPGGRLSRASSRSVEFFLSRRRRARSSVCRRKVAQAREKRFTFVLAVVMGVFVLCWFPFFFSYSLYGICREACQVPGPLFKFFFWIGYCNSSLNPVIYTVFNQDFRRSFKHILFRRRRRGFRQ
Structure (SMILES),cell count [1],inhibition [1],inhibition of aggregation [2],nuclei count [2],inhibition [3],nuclei count [3],fluorescence slope [4],NADPH fluorescence slope [5],slope [6],inhibition [7],inhibition [8]
O=C(Cc1cccs1)Nc1nnc(CCc2ccccc2)s1,382,1.5% (inactive),15.6% (inactive),110%,-152% (inactive),117%,-0.437 (inactive),-5.5e-05 (inactive),0.00318 (inactive),9.85% (inactive),31.2% (inactive)
CCOC(=O)c1[nH]c(C)c(C(=O)Nc2ccc(Cl)cc2)c1C,709,-1.6% (inactive),-32.6% (inactive),89.1%,-32% (inactive),114%,-0.591 (inactive),2.4e-05 (inactive),0.00669 (inactive),6.23% (inactive),-11% (inactive)
CCOC(=O)C(C(C)=O)c1nc(C)nc2c1nnn2Cc1ccccc1Cl (stereo not drawn),479,8.5% (inactive),-6% (inactive),96.1%,-10.3% (inactive),106%,-0.356 (inactive),-5.3e-05 (inactive),0.00379 (inactive),-11.2% (inactive),-19.4% (inactive)
CC(C)NC(=O)CSc1nc2ccccc2n1-c1ccccc1,379,2.5% (inactive),-2.9% (inactive),84.5%,-80.1% (inactive),125%,-0.59 (inactive),9.8e-06 (inactive),0.00781 (inactive),-22.3% (inactive),-5.89% (inactive)
Cc1nnc(SCC(=O)Nc2c(Cl)cccc2Cl)[nH]c1=O,598,1.1% (inactive),17.6% (inactive),87%,17.8% (inactive),103%,-0.553 (inactive),-4.3e-05 (inactive),0.00796 (inactive),8.99% (inactive),41.1% (inactive)
CC1CN(C(=O)c2cc3cc(Cl)cc(Cl)c3oc2=O)CC(C)O1 (stereo not drawn),365,5.6% (inactive),1% (inactive),104%,-24.5% (inactive),100%,-0.474 (inactive),-4.7e-06 (inactive),0.00693 (inactive),11.6% (inactive),23.5% (inactive)
Cc1cccnc1NC(=O)CCCN1C(=O)c2ccccc2C1=O,366,1.7% (inactive),-11.4% (inactive),102%,-32.4% (inactive),87.7%,-0.409 (inactive),-6.3e-05 (inactive),0.00485 (inactive),11.3% (inactive),10.4% (inactive)
CCOC(=O)c1ccc(N2Cc3cc(C)c(C)cc3C2)cc1O,744,2.9% (inactive),6.2% (inactive),92.7%,-36.2% (inactive),119%,-0.457 (inactive),-1.3e-05 (inactive),0.00595 (inactive),-26.7% (inactive),-52.7% (inactive)
CC1(C)CNC(=O)CC(C)(C)N1O,379,4% (inactive),7.9% (inactive),89.4%,-66.8% (inactive),110%,-0.497 (inactive),-6.2e-06 (inactive),0.00315 (inactive),-4.83% (inactive),19.7% (inactive)
COc1ccc(-n2nnnc2SCC(=O)N2CCOCC2)cc1,788,2.8% (inactive),9.1% (inactive),85.7%,-9.3% (inactive),114%,-0.525 (inactive),-4.9e-05 (inactive),0.00627 (inactive),2.03% (inactive),-10.7% (inactive)
Cc1occc1C(=O)N1CCN(Cc2ccccc2)CC1,661,-9% (inactive),8.8% (inactive),75.8%,-40.1% (inactive),104%,-0.483 (inactive),-3.8e-05 (inactive),0.00745 (inactive),7.4% (inactive),34.1% (inactive)
CC(=O)c1ccc(OCC(O)CN2CC(C)OC(C)C2)cc1 (stereo not drawn),310,8.6% (inactive),15% (inactive),92.4%,0.4% (inactive),98.9%,-0.613 (inactive),9.2e-06 (inactive),0.00724 (inactive),9.28% (inactive),16.8% (inactive)
CC(C)c1ccc(S(=O)(=O)N2CCN(CCC(=O)Nc3ccc(N(C)C)cc3)CC2)cc1,412,-1.6% (inactive),20% (inactive),91.6%,-15.3% (inactive),89.3%,-0.397 (inactive),-2.3e-05 (inactive),0.00369 (inactive),9.08% (inactive),20% (inactive)
Cc1c(C(=O)N2CCN(c3ccccc3)CC2)sc2ncnc(N3CCN(c4ccccc4)CC3)c12,613,6.2% (inactive),9.7% (inactive),107%,-70.4% (inactive),127%,-0.445 (inactive),-1.1e-05 (inactive),0.00705 (inactive),7.72% (inactive),4.87% (inactive)
CCc1nnc(NC(=O)CN2CCN(c3ccccc3OC)CC2)s1,287,6.2% (inactive),-10% (inactive),102%,3.6% (inactive),97.4%,-0.616 (inactive),-2e-05 (inactive),0.00643 (inactive),7.27% (inactive),27.9% (inactive)
CCOC(=O)c1ccc(NS(=O)(=O)c2ccc3c(c2)CCCN3C(C)=O)cc1,684,0.7% (inactive),9.2% (inactive),99%,-93.7% (inactive),125%,-0.543 (inactive),8.9e-06 (inactive),0.00506 (inactive),1.89% (inactive),6.65% (inactive)
Cc1cccc(NC(=O)CCN2CCN(C/C=C/c3ccccc3)CC2)c1,727,4.3% (inactive),4.2% (inactive),98.6%,15.3% (inactive),104%,-0.511 (inactive),-2.6e-05 (inactive),0.00628 (inactive),13.8% (inactive),6.07% (inactive)
O=C(NC1CCCCC1)n1c(=O)oc2ccc(Cl)cc21,666,13.9% (inactive),-4.2% (inactive),103%,23.4% (inactive),107%,-0.622 (inactive),-3.6e-05 (inactive),0.00609 (inactive),-1.88% (inactive),-13.8% (inactive)
N[C@@H](Cc1ccccc1)c1nnc2sc(SCc3ccccc3)nn12,444,-5.5% (inactive),-1.7% (inactive),84.8%,-15.7% (inactive),114%,-0.43 (inactive),-1.6e-06 (inactive),0.00539 (inactive),10.2% (inactive),98.1% (active)
Cc1cccc(Nc2ncc3c(n2)CC(c2ccco2)CC3=O)c1 (stereo not drawn),386,-1% (inactive),-7% (inactive),84.1%,-29% (inactive),187%,-0.378 (inactive),-1.7e-05 (inactive),0.003 (inactive),-2.61% (inactive),-12.4% (inactive)
Cc1ccccc1-n1c(Cn2c(=O)sc3ccccc32)nnc1SCC(N)=O,542,4.5% (inactive),4.1% (inactive),110%,-28.8% (inactive),111%,-0.518 (inactive),-3.8e-05 (inactive),0.00845 (inactive),16.4% (inactive),25.2% (inactive)
O=C(CSc1nnc(Cn2c(=O)sc3ccccc32)n1-c1ccccc1)NCC1CCCO1 (stereo not drawn),525,-6.2% (inactive),1.1% (inactive),106%,-19.9% (inactive),116%,-0.583 (inactive),-2.3e-05 (inactive),0.00648 (inactive),12% (inactive),37.7% (inactive)
Cn1c(SCc2nc3ccccc3c(=O)[nH]2)nnc1-c1ccco1,748,0% (inactive),11.8% (inactive),104%,-141% (inactive),131%,-0.496 (inactive),-6.5e-06 (inactive),0.00622 (inactive),-0.0213% (inactive),25.9% (inactive)
COc1ccc(-c2noc(CCN3C(=O)c4ccccc4C3=O)n2)cc1OC,555,7.6% (inactive),-3.7% (inactive),108%,28.6% (inactive),104%,-0.497 (inactive),-2.8e-05 (inactive),0.00665 (inactive),-0.74% (inactive),26.4% (inactive)
Cc1[nH]nc2c1C1(C(=O)N(Cc3ccc(Cl)cc3)c3ccccc31)C(C#N)=C(N)O2 (stereo not drawn),358,1.4% (inactive),-1.1% (inactive),101%,-24.6% (inactive),114%,-0.338 (inactive),-3.4e-05 (inactive),0.00523 (inactive),12.5% (inactive),0.315% (inactive)
O=C(NCC(c1cccnc1)N1CCOCC1)c1ccco1 (stereo not drawn),453,2.4% (inactive),-3.5% (inactive),100%,-42.3% (inactive),129%,-0.336 (inactive),3.2e-06 (inactive),0.00285 (inactive),15.9% (inactive),31% (inactive)
CCOc1ccc(NC(=O)C2CC(=O)N(C(C)C)C2)cc1 (stereo not drawn),346,-0.5% (inactive),11.8% (inactive),91.8%,-32.2% (inactive),96.8%,-0.623 (inactive),4.4e-05 (inactive),0.00445 (inactive),11% (inactive),12.4% (inactive)
Cc1ccc2cc(CCNC(=O)C(C)C)c(=O)[nH]c2c1C,640,1.9% (inactive),8.6% (inactive),57.4%,-60.4% (inactive),125%,-0.57 (inactive),-2.3e-05 (inactive),0.00565 (inactive),-6.46% (inactive),-5.17% (inactive)

# — PubChem BioAssay
